Screens: PubChem BioAssay, several laboratories
This is a sample that favours compounds with a hit; in the whole collection about 1.5% have one here.
BH1578 lux ind – inducers of Vibrio cholerae quorum light production without autoinducers, primary screen, BH1578 luxS cqsA deficient, single point; V. cholerae BH1578 lux reporter, luminescence, 6 h; activation, % at 18.7 µM; 350,000 compounds, 0.16% hits; in the data active = activation mostly above about 9.7%, no sharp cut-off
VHR inh abs – VHR1 phosphatase inhibitors, primary screen, biochemical, absorbance, uHTS | Dual specificity protein phosphatase 3 (Homo sapiens), P51452 | recombinant VHR phosphatase, pNPP absorbance | inhibition, % at 13.3 µM | 290,000 compounds, 0.52% hits | AID 1654, 2009; in the data active = inhibition above about 50%
Target sequence (P51452 whole entry, looked up): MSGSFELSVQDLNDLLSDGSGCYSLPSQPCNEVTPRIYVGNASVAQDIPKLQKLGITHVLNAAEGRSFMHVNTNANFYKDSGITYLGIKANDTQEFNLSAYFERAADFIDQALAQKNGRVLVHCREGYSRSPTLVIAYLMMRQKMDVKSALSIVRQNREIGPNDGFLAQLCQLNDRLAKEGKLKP
TcdB GH inh – TcdB glycohydrolase inhibitors, primary screen, biochemical, single point, plate reader | inhibition, % at 9.99 µM | 350,000 compounds, 0.24% hits | Toxin B (Clostridioides difficile), P18177 | TcdB glycohydrolase enzymatic assay; in the data active = inhibition above about 10%
PrPC TRFRET – inhibitors of human cell surface prion protein PrPC, primary screen, cell-based, TR-FRET; Major prion protein (Homo sapiens), P04156; TR-FRET read-out; inhibition, % at 13.8 µM; 370,000 compounds, 0.43% hits; in the data active = inhibition above about 24%; note: 0% = median of the test wells and 100% = reference compound wells
CCHFV vOTU inh – CCHFV vOTU protease inhibitors, primary screen, biochemical, Pep-AMC substrate, fluorescence; 370,000 compounds, 0.55% hits; AID 651958, 2012; Crimean-Congo hemorrhagic fever virus L polyprotein viral ovarian tumor (vOTU) protease …; inhibition, % at 11.5 µM; in the data active = inhibition above about 30%; note: 0% = vehicle wells with enzyme and 100% = no enzyme wells
SSB-PriA inh – inhibitors of Klebsiella pneumoniae PriA binding to SSB C-terminal tail, primary screen, biochemical, AlphaScreen. PriA–SSB C-terminal tail interaction (Klebsiella pneumoniae). inhibition, % at 33 µM. AID 1272365, 2023. 430,000 compounds, 0.6% hits. AlphaScreen SSBct-PriA binding, biotinylated peptide; in the data active = inhibition mostly above about 37%, no sharp cut-off; inactive = mostly below about 20%;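 note: plate controls were negative control peptide for no effect and reference peptide for full effect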
* marks the source's active call; other numbers are inactive results; i = inactive; / = not tested or not shown; ! = a repeat was not active.

SMILES	BH1578 lux ind	VHR inh abs	TcdB GH inh	PrPC TRFRET	CCHFV vOTU inh	SSB-PriA inh
O=C(/C=C/c1ccc(Br)o1)NCc1ccccc1	0	8	-1	-1	4	-4
O=C(CC1CCCCN1S(=O)(=O)c1ccccc1)Nc1ccccc1Cl (stereo not drawn)	/	/	/	/	/	20
O=C(NCCc1ccoc1)NCc1cccs1	/	/	/	/	/	-1
C[C@H](CO)N1C[C@H](C)[C@@H](CN(C)CC2CCCCC2)Oc2ccc(NC(=O)CCN3CCOCC3)cc2C1=O	i	/	10*!	-3	-9	6
CCOc1cc(C(=O)NCC2COC3(CCCC3)O2)cc(OCC)c1OCC (stereo not drawn)	/	/	/	/	/	-12
Cc1ccc(N/N=C/c2cccnc2)cc1	0	-3	/	16	4	/
COc1cc(/C=C(\C#N)C(=O)Nc2ccc3c(c2)OCCO3)ccc1O	i	-11	15*	6	14	10
C/C(=N\NS(C)(=O)=O)c1ccccc1	17*	21	/	3	9	/
CC(C)(C)n1ncc2c(=O)n(CC(=O)Nc3ccc(F)cc3F)cnc21	/	/	/	/	/	-8
O=C(CCCS(=O)(=O)c1ccc(Cl)cc1)Nc1cccc(-c2nc3ccccc3[nH]2)c1	/	/	/	/	/	-19
O=[N+]([O-])c1ccc(N2CCCC2)cc1N1CCOCC1	/	/	/	/	/	57
COc1ccc(CCNC(=O)CCCn2nc(C)n3ccnc3c2=O)cc1OC	0	-2	14*	2	4	0
N#C/C(=N\Nc1ccc(Cl)cc1)C(=O)c1ccccc1	0	3	/	7	4	/
CC1(C)O[C@@H]2[C@H](O1)[C@@H](COS(=O)(=O)O)O[C@H]2n1c(=S)[nH]c2c(=O)[nH]c(N)nc21	-1	/	12*	-1	14	-17
O=C(c1ccc(Cl)s1)N(CCCn1ccnc1)c1nc2c(F)cccc2s1	/	/	/	/	/	38*
CCCCC(=O)NNC(=S)NC(=O)c1ccc(C)cc1	4	22	2	-7	-5	3
COc1ccc(S(=O)(=O)N(CC(C)C)C2CCS(=O)(=O)C2)cc1OC (stereo not drawn)	-1	/	0	-3	-6	38*
CCN(CC)C(=O)c1ccc(/C=C/c2c[nH]c3ccccc23)[n+](C)c1	0	-20	/	-33	18	-2
CNC(=O)C[C@@H]1CC[C@H]2[C@H](COc3ccc(NS(=O)(=O)c4ccccc4C)cc3C(=O)N2C)O1	/	/	11*	/	/	/
CS(=O)(=O)N1CCN(C(=O)CCc2csc(NC(=O)c3ccc[nH]c3=O)n2)CC1	/	/	/	/	/	-7
CCCN(CCC)c1ccc(C(=S)N2CCN(C(=S)Nc3ccccc3)CC2)cc1	/	/	/	/	/	-2
O=C(CSc1cccc2cccnc12)Nc1ccc2ccccc2c1	/	/	/	/	/	33
CC1CCN(c2cc(NC(=O)c3cncc(Br)c3)ncn2)CC1	/	/	/	/	/	-26
CC1CN(C(=O)COC(=O)c2ccc(F)cc2Cl)CC(C)O1 (stereo not drawn)	-1	50*	1	-2	12	-19
O=C(Nc1ccc(N/C=C2/C(=O)c3sccc3N(Cc3ccccc3)S2(=O)=O)cc1)c1ccco1	/	/	/	/	/	-8
SMILES	BH1578 lux ind	VHR inh abs	TcdB GH inh	PrPC TRFRET	CCHFV vOTU inh	SSB-PriA inh
CCCN1CCCc2cc(CCNC(=O)C(=O)Nc3c(C)cccc3C)ccc21	/	/	/	/	/	35
CC(C)c1ccc(NC(=O)CCCn2nc(-c3cccs3)ccc2=O)cc1	/	/	/	/	/	-7
CCCCOCCCn1c(NS(=O)(=O)c2ccc(F)cc2)c(S(=O)(=O)c2ccc(C)cc2)c2nc3ccccc3nc21	/	/	/	/	/	67*
O=C(Nc1nc(-c2ccccn2)cs1)c1ccccc1	/	/	/	/	/	101*
NNC(=O)c1cc(-c2ccc(N)cc2)nc2ccc(Br)cc12	1	54*	1	-5	-4	0
CC(=O)c1c(C)[nH]c(C(=O)COc2cc(C)ccc2C(C)C)c1C	-1	8	/	26*	-2	-4
O=C(O)C(Cc1c[nH]c2ccccc12)N1C(=O)c2ccccc2C1=O (stereo not drawn)	i	52*!	-1	6	-7	-5
CCOC(=O)c1sc(NC(=O)c2ccc(OC)cc2OC)nc1-c1ccccc1	/	/	/	/	/	-5
O=C(NCCc1cccc(Cl)c1)c1ccc(Cl)c([N+](=O)[O-])c1	0	27	11*	-31	15	3
CCN(Cc1ccccc1)c1ccc(C=NN2CCOCC2)cc1	/	/	/	/	/	47*
Cc1cc(=O)n2[nH]c(=O)c(N=Nc3ccccc3)c2[nH]1	i	37	/	-43	16	-15
CCOC(=O)c1cc(C(=O)N/N=C\c2cc(OC)c(OC)c(OC)c2)c(C)nc1C	/	/	/	/	/	4
O=C(Nc1nccs1)c1ccc2nc(-c3ccccc3)c(-c3ccccc3)nc2c1	/	/	/	/	/	-8
CCSCCOC(=O)C1=C(C)NC(=O)NC1c1cc(OC)ccc1OC (stereo not drawn)	-1	12	/	-5	3	-9
COc1ccc(OC)c(Nc2nc(CC(=O)NCc3cccs3)cs2)c1	/	/	/	/	/	11
Cc1ccc(S(N)(=O)=O)cc1NC(=O)c1ccc2c3c(cccc13)CC2	i	57*	3	-4	8	0
CCOc1ccccc1NC(=O)c1nc(S(=O)(=O)Cc2ccccc2)ncc1Cl	i	-15	0	-4	5	-9
O=C(c1cnn(-c2ccccc2)n1)N1CCc2nc3ccccn3c(=O)c2C1	/	/	/	/	/	0
COc1cccc(N2CC(O)Cn3c2nc2c3c(=O)[nH]c(=O)n2C)c1 (stereo not drawn)	i	60*	-2	-7	-8	-1
CCCCC#Cc1ccccc1COC[B-](F)(F)F	/	/	-6	29*	19	/
CCCCN(C(=O)CCC(=O)Nc1cc(C)on1)C(C(=O)NC1CCCC1)c1ccccc1OCC (stereo not drawn)	-1	-19	1	5	2	3
Cc1cc(C)c(-c2noc(C(=O)OC(C)(C)C)c2C(=O)OC(C)(C)C)c(C)c1	51*	1	/	-1	-1	-16
O=C(OC1CN(c2nc3ccccc3s2)C1)c1nc2ccccc2s1	/	/	/	/	/	2
Cc1cc(N/N=C/c2ccncc2)nc2ccccc12	0	32	12*	-10	8	/
